Screen size: about 5,500 compounds; about 2,000 (36%) were called active. Not shown: some 18% with an inconclusive outcome. Rule as the data show it: active = normalized growth mostly below about 0.91 (no sharp cut-off); inconclusive = no clear call, values can overlap the other calls; inactive = mostly above about 0.92. Some of the results follow.
Experiment: chemical genetic growth profiling, strain panel (AID 1159580);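 also: tested at 20 µM; growth read once vehicle control cultures reached saturation at 30 °C; 1 = growth at the plate median or of vehicle wells; lower values mean less growth of the strain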
Details: growth OD

Measured: normalized growth

CCN(CC)CCNc1ccc(CO)c2sc3ccccc3c(=O)c12
inactive: S. cerevisiae deletion strains, locus YJR075W, strain HOC1, stronger effect = lower value 0.979 | S. cerevisiae deletion strains, locus YKL009W, strain mrt4, stronger effect = lower value 0.993 | S. cerevisiae deletion strains, locus YKL068W, stronger effect = lower value 1 | S. cerevisiae deletion strains, locus YKL085W, strain MDH1 (second series), stronger effect = lower value 0.996 | S. cerevisiae deletion strains, locus YKL085W, strain MDH1, stronger effect = lower value 0.996 | S. cerevisiae deletion strains, locus YKL160W, strain elf1, stronger effect = lower value 1.01 | S. cerevisiae deletion strains, locus YKL190W, strain CNB1, stronger effect = lower value 1 | S. cerevisiae deletion strains, locus YKR001C, strain vps1, stronger effect = lower value 1 | S. cerevisiae deletion strains, locus YKR026C, strain gcn3, stronger effect = lower value 1.02 | S. cerevisiae deletion strains, locus YKR091W, strain srl3, stronger effect = lower value 1.01 | S. cerevisiae deletion strains, locus YLL001W, strain dnm1, stronger effect = lower value 1.01 | S. cerevisiae deletion strains, locus YLL026W, stronger effect = lower value 1.01 | S. cerevisiae deletion strains, locus YLL041C, strain sdh2, stronger effect = lower value 0.991 | S. cerevisiae deletion strains, locus YLR027C, strain aat2, stronger effect = lower value 1.01 | S. cerevisiae deletion strains, locus YLR039C, strain RIC1, stronger effect = lower value 1.01 | S. cerevisiae deletion strains, locus YLR058C, strain SHM2, stronger effect = lower value 0.998 | S. cerevisiae deletion strains, locus YLR102C, strain apc9, stronger effect = lower value 1.02 | S. cerevisiae deletion strains, locus YLR113W, strain HOG1, stronger effect = lower value 1.05 | S. cerevisiae deletion strains, locus YLR221C, strain rsa3, stronger effect = lower value 1.01 | S. cerevisiae deletion strains, locus YLR258W, strain gsy2, stronger effect = lower value 1.01 | S. cerevisiae deletion strains, locus YLR262C, strain YPT6 (second series), stronger effect = lower value 1 | S. cerevisiae deletion strains, locus YLR262C, strain YPT6, stronger effect = lower value 1.01 | S. cerevisiae deletion strains, locus YLR268W, strain sec22, stronger effect = lower value 0.947 | S. cerevisiae deletion strains, locus YLR320W, strain mms22, stronger effect = lower value 1.01 | S. cerevisiae deletion strains, locus YLR330W, strain CHS5, stronger effect = lower value 1.01 | S. cerevisiae deletion strains, locus YLR342W, strain FKS1 (second series), stronger effect = lower value 0.938 | S. cerevisiae deletion strains, locus YLR342W, strain FKS1, stronger effect = lower value 1 | S. cerevisiae deletion strains, locus YLR357W, strain rsc2, stronger effect = lower value 1.04 | S. cerevisiae deletion strains, locus YLR370C, strain arc18, stronger effect = lower value 1.01 | S. cerevisiae deletion strains, locus YLR371W, strain rom2, stronger effect = lower value 1.01 | S. cerevisiae deletion strains, locus YLR384C, strain iki3, stronger effect = lower value 1.01 | S. cerevisiae deletion strains, locus YLR418C, strain cdc73, stronger effect = lower value 0.919 | S. cerevisiae deletion strains, locus YML016C, strain PPZ1, stronger effect = lower value 0.996 | S. cerevisiae deletion strains, locus YML032C, strain rad52, stronger effect = lower value 0.948 | S. cerevisiae deletion strains, locus YML120C, strain ndi1, stronger effect = lower value 1.02 | S. cerevisiae deletion strains, locus YML124C, strain tub3, stronger effect = lower value 1.01 | S. cerevisiae deletion strains, locus YMR058W, strain fet3, stronger effect = lower value 0.998 | S. cerevisiae deletion strains, locus YMR078C, strain ctf18, stronger effect = lower value 1.01 | S. cerevisiae deletion strains, locus YMR125W, strain sto1, stronger effect = lower value 1 | S. cerevisiae deletion strains, locus YMR129W, stronger effect = lower value 1 | S. cerevisiae deletion strains, locus YMR205C, strain PFK2, stronger effect = lower value 0.997 | S. cerevisiae deletion strains, locus YMR223W, strain ubp8, stronger effect = lower value 0.994 | S. cerevisiae deletion strains, locus YMR231W, strain pep5, stronger effect = lower value 1.01 | S. cerevisiae deletion strains, locus YMR263W, strain SAP30, stronger effect = lower value 0.985 | S. cerevisiae deletion strains, locus YMR307W, strain GAS1, stronger effect = lower value 1.01 | S. cerevisiae deletion strains, locus YNL067W, strain RPL9B, stronger effect = lower value 0.973 | S. cerevisiae deletion strains, locus YNL071W, strain lat1, stronger effect = lower value 1.01 | S. cerevisiae deletion strains, locus YNL128W, strain TEP1, stronger effect = lower value 0.992 | S. cerevisiae deletion strains, locus YNL153C, strain GIM3, stronger effect = lower value 0.962 | S. cerevisiae deletion strains, locus YNL183C, strain NPR1, stronger effect = lower value 0.952 | S. cerevisiae deletion strains, locus YNL209W, strain ssb2, stronger effect = lower value 1.02 | S. cerevisiae deletion strains, locus YNL233W, strain BNI4, stronger effect = lower value 0.955 | S. cerevisiae deletion strains, locus YNL248C, strain rpa49, stronger effect = lower value 1 | S. cerevisiae deletion strains, locus YNL250W, strain rad50, stronger effect = lower value 1 | S. cerevisiae deletion strains, locus YNL271C, strain bni1, stronger effect = lower value 1.01 | S. cerevisiae deletion strains, locus YNL298W, strain CLA4, stronger effect = lower value 1.01 | S. cerevisiae deletion strains, locus YNL307C, strain MCK1, stronger effect = lower value 0.962 | S. cerevisiae deletion strains, locus YNL322C, strain KRE1 (second series), stronger effect = lower value 1.01 | S. cerevisiae deletion strains, locus YNL322C, strain KRE1, stronger effect = lower value 1.01 | S. cerevisiae deletion strains, locus YNR049C, strain mso1, stronger effect = lower value 1.01 | S. cerevisiae deletion strains, locus YNR052C, strain pop2, stronger effect = lower value 1.01 | S. cerevisiae deletion strains, locus YOL006C, strain TOP1, stronger effect = lower value 0.883 | S. cerevisiae deletion strains, locus YOL012C, strain htz1 0.879 | S. cerevisiae deletion strains, locus YOL147C, strain pex11, stronger effect = lower value 1.02 | S. cerevisiae deletion strains, locus YOR001W, strain rrp6, stronger effect = lower value 1 | S. cerevisiae deletion strains, locus YOR061W, strain CKA2, stronger effect = lower value 1 | S. cerevisiae deletion strains, locus YOR069W, strain VPS5, stronger effect = lower value 0.993 | S. cerevisiae deletion strains, locus YOR070C, strain gyp1, stronger effect = lower value 1 | S. cerevisiae deletion strains, locus YOR080W, strain dia2, stronger effect = lower value 1.01 | S. cerevisiae deletion strains, locus YOR083W, strain WHI5, stronger effect = lower value 1 | S. cerevisiae deletion strains, locus YOR106W, strain vam3, stronger effect = lower value 1.02 | S. cerevisiae deletion strains, locus YOR136W, strain idh2, stronger effect = lower value 1.01 | S. cerevisiae deletion strains, locus YOR144C, strain elg1, stronger effect = lower value 1 | S. cerevisiae deletion strains, locus YOR184W, strain ser1, stronger effect = lower value 0.995 | S. cerevisiae deletion strains, locus YOR231W, strain MKK1, stronger effect = lower value 1.04 | S. cerevisiae deletion strains, locus YOR265W, strain rbl2, stronger effect = lower value 1 | S. cerevisiae deletion strains, locus YOR270C, strain vph1, stronger effect = lower value 0.976 | S. cerevisiae deletion strains, locus YOR290C, strain snf2, stronger effect = lower value 1.01 | S. cerevisiae deletion strains, locus YOR316C, strain cot1, stronger effect = lower value 1.01 | S. cerevisiae deletion strains, locus YPL051W, strain arl3, stronger effect = lower value 0.997 | S. cerevisiae deletion strains, locus YPL055C, strain LGE1, stronger effect = lower value 0.954 | S. cerevisiae deletion strains, locus YPL078C, strain atp4, stronger effect = lower value 1.01 | S. cerevisiae deletion strains, locus YPL106C, strain sse1, stronger effect = lower value 1.02 | S. cerevisiae deletion strains, locus YPL240C, strain hsp82, stronger effect = lower value 1.01 | S. cerevisiae deletion strains, locus YPL241C, strain CIN2, stronger effect = lower value 1.02 | S. cerevisiae deletion strains, locus YPL256C, strain CLN2, stronger effect = lower value 1.01 | S. cerevisiae deletion strains, locus YPR119W, strain clb2, stronger effect = lower value 1.02 | S. cerevisiae deletion strains, locus YPR141C, strain kar3, stronger effect = lower value 1.02 | S. cerevisiae deletion strains, locus YPR163C, strain tif3, stronger effect = lower value 0.996 | S. cerevisiae deletion strains, locus YPR167C, strain met16, stronger effect = lower value 1.01 | S. cerevisiae deletion strains, strain wtn01, stronger effect = lower value 0.988 | S. cerevisiae strains, strain wild type, stronger effect = lower value 1.01
